Where a name gives a salt, the structure may show the parent alone. A number with no mark means an inactive call.
System: Vero E6 infected with SARS-CoV-2
Test: inhibition of SARS-CoV-2 cytopathic effect; higher = more antiviral protection, active = above 15
Details: 48 h

Compound | inhibition of SARS-CoV-2 cytopathic effect (1 nM) | inhibition of SARS-CoV-2 cytopathic effect (8.33 nM) | inhibition of SARS-CoV-2 cytopathic effect (100 nM) | inhibition of SARS-CoV-2 cytopathic effect (833.33 nM) | inhibition of SARS-CoV-2 cytopathic effect (10000 nM)
Clc1ccc(COC(Cn2ccnc2)c2ccc(Cl)cc2Cl)cc1 (stereo not given) [econazole] | 1.49% | 1.04% | 0.94% | 3.08% | -1.91%
CCCN(C/C=C/I)[C@H]1CCc2ccc(O)cc2C1 [7-hydroxy-PIPAT] | -0.76% | 0.14% | -1.03% | -0.19% | -1.39%
O[C@@H](CN1CCC(Cc2ccc(F)cc2)CC1)c1ccc(Cl)cc1 (racemic) [eliprodil] | 0.81% | 0.95% | 0.19% | 2.59% | -0.42%
C[C@H](N[C@@H](CCc1ccccc1)C(=O)O)C(=O)N1Cc2ccccc2C[C@H]1C(=O)O [quinaprilat] | -0.56% | -0.93% | -1.42% | -0.25% | 0.11%
CN(C)CCOC(=O)C(c1ccccc1)C1(O)CCCC1 (stereo not given) [cyclopentolate] | -1.73% | 1.59% | -2.5% | -0.18% | -1.17%
CCN(C)C(=O)Oc1cccc([C@H](C)N(C)C)c1 [rivastigmine] | -1.4% | 0.73% | 2.11% | -1.22% | -1.56%
CCn1nc(C)c2c1C(c1ccccc1)=NCC(=O)N2 [ripazepam] | -1.39% | 0.91% | 0.56% | -0.98% | -3.15%
O=C(O[C@H]1C[N+]2(CCCOc3ccccc3)CCC1CC2)C(O)(c1cccs1)c1cccs1 [aclidinium] | -0.75% | -1.25% | -2.4% | 1.93% | 1.6%
CCc1nc(C(N)=O)c(Nc2ccc(N3CCC(N4CCN(C)CC4)CC3)c(OC)c2)nc1NC1CCOCC1 [gilteritinib] | 0.28% | 0.02% | -2.49% | -0.11% | 10.3%
N=C(N)NCCC[C@H](NC(=O)[C@@H]1CCCN1C(=O)[C@@H]1CSSC[C@H](N)C(=O)N[C@@H](Cc2ccc(O)cc2)C(=O)N[C@@H](Cc2ccccc2)C(=O)N[C@@H](CCC(N)=O)C(=O)N[C@@H](CC(N)=O)C(=O)N1)C(=O)NCC(N)=O [vasopressin] | 3.02% | -0.42% | 1.64% | 0.05% | -0.05%
Cc1cc(Nc2ncnc3ccc(NC4=NC(C)(C)CO4)cc23)ccc1Oc1ccn2ncnc2c1 [tucatinib] | -2.37% | 0.54% | -5.16% | -3.64% | -12.7%
COc1cc(C[C@H]2c3cc(OC)c(OC)cc3CCN2C)c(Oc2cc3c(cc2OC)-c2c(OC)c(OC)cc4c2[C@H](C3)N(C)CC4)cc1OC [thaliblastine] | 1.34% | 1.21% | -0.77% | 3.94% | 45.5% (active)
CCN(CC)Cc1ccc2cc(COC(=O)Nc3ccc(C(=O)NO)cc3)ccc2c1 [givinostat] | -2.85% | -0.88% | -5.68% | -19.8% | -29.6%
O=CN1CCC(C(=O)NCCN2CCC(=C3c4ccccc4C=Cc4ccccc43)CC2)CC1 | 1.02% | 0.48% | 0.42% | -2.21% | 1.23%
O=C(Nc1c(-c2cccs2)nc2ccccn12)c1ccc(Cl)cc1 | 1.67% | -0.43% | -1.06% | 1.78% | 9.03%
CO[C@]12C[C@@H](COC(=O)c3cncc(Br)c3)CN(C)[C@@H]1Cc1cn(C)c3cccc2c13 [nicergoline] | 0.73% | -1.36% | -1.54% | 0.48% | -0.35%
CC/C(=C(\c1ccc(O)cc1)c1ccc(OCCNC)cc1)c1ccccc1 [Endoxifen HCl] | -1.34% | 7.36% | 10.6% | -0.77% | 57% (active)
CCN(c1ccccc1)c1cc(=NC)n(C)c(C)n1 | -6.18% | -5.43% | -5.42% | -2.51% | -0.53%
CCN1CCCC(OC(=O)C(c2ccccc2)c2ccccc2)C1 (stereo not given) [piperidolate] | -8.23% | -7.13% | -7.85% | -6.63% | -10.7%

Compound | inhibition of SARS-CoV-2 cytopathic effect (1 nM) | inhibition of SARS-CoV-2 cytopathic effect (8.33 nM) | inhibition of SARS-CoV-2 cytopathic effect (100 nM) | inhibition of SARS-CoV-2 cytopathic effect (833.33 nM) | inhibition of SARS-CoV-2 cytopathic effect (10000 nM)
CN(C)c1cccc(Oc2cnc(Nc3cccc(O)c3)nc2)c1 | -2.69% | 0.57% | -1.76% | 2.09% | -3.69%
N[C@@H](Cc1c[nH]c2ccc(O)cc12)C(=O)O [5-hydroxytryptophan] | -0.86% | 0.52% | 1.04% | 2.16% | 2.55%
CC(C(=O)O)c1ccc2c(c1)CC(=O)c1ccccc1S2 (stereo not given) [zaltoprofen] | 1.83% | 2.8% | 3.97% | 0.28% | 1.17%
CN1C(C(=O)Nc2ccccn2)=C(O)c2sccc2S1(=O)=O [tenoxicam] | -1.61% | -5.04% | -1.6% | 0.7% | -2.71%
CC[C@H](CC[C@@H](C)[C@H]1CC[C@H]2[C@@H]3CC=C4C[C@@H](O[C@@H]5O[C@H](CO)[C@@H](O)[C@H](O)[C@H]5O)CC[C@]4(C)[C@H]3CC[C@]12C)C(C)C [daucosterol] | 0.22% | -0.23% | 0.27% | 0.28% | -1.86%
CCCCC(=O)O[C@H]1CC[C@H]2[C@@H]3CCc4cc(O)ccc4[C@H]3CC[C@]12C | -0.93% | 0.74% | -1.48% | -1.92% | -0.83%
CCCCCCCC(=O)N[C@H](CN1CCCC1)[C@H](O)c1ccc2c(c1)OCCO2 [eliglustat] | 3.28% | 2.4% | -0.12% | 4.02% | 0.05%
OCc1cncc(F)c1 [5-fluoro-3-pyridyl-methanol] | -1.88% | 0.14% | -10.8% | -0.19% | -2.94%
O=C1NCC2(CCN(CCc3ccccc3)CC2)O1 [fenspiride] | -2.77% | -1.55% | 2.18% | 0.71% | 0.43%
CC(C)(C(=O)O)c1ccc(C(=O)CCCN2CCC(OC(c3ccccc3)c3ccccc3)CC2)cc1 [carebastine] | -2.83% | -1.16% | -0.91% | -2.56% | -0.56%
CC(=O)N1CCN(CCOc2ccc(C3CCN(C4=Nn5c(nnc5C(F)(F)F)CC4)CC3)cc2)CC1 | 0.09% | 1.43% | 0.26% | 1.65% | 1.88%
CC[C@@]1(O)C(=O)OCc2c1cc1n(c2=O)Cc2cc3cc(O)ccc3nc2-1 [10-hydroxycamptothecin] | -0.65% | -0.13% | -3.85% | -12.8% | -13.8%
N#CC(Cc1ccc(O)cc1)c1ccc(O)cc1 (stereo not given) [diarylpropionitrile] | -1.07% | 1.57% | -1.11% | -3.56% | -1.54%
O=S(=O)(F)Cc1ccccc1 [phenylmethylsulfonyl-fluoride] | -2.45% | -1.22% | 2.93% | 0.75% | 1.71%
CCN(CC)CCOc1ccc(Nc2ncc3cc(-c4c(Cl)cccc4Cl)c(=O)n(C)c3n2)cc1 | -0.79% | -0.21% | -2.93% | -9.61% | -31.3%
NCCC(=O)N[C@@H](Cc1c[nH]cn1)C(=O)O [carnosine] | -0.87% | -1.74% | -2.85% | -2.56% | -17.4%
CCCCOc1ccc(C(=O)CCN2CCCCC2)cc1 [dyclonine] | 2.76% | 3.66% | 3.14% | 3.62% | -0.75%
O=C(Nc1ccccc1)c1ccccc1O [salicylanilide] | -4.46% | -2.22% | -1.24% | 1.14% | 0.54%
O=C(Nc1cc(C(F)(F)F)cc(C(F)(F)F)c1)Nc1c(Br)cc(Br)cc1-c1nnn[nH]1 | 1.22% | 1.04% | -0.61% | -2.22% | -3.2%
